Test results taken from the supplement of paper PMC11006884.
About 6,500 targets were measured; listed, in parts, are those with a hit and a random draw of the rest. About 2% of all pairs of compound and target were hits. Values without a mark were called inactive.

Compound: COC(=O)C#Cc1ccccc1 [methyl 3-phenylpropiolate]
Experiment: log2 ratio of iodoacetamide-alkyne labeling of the cysteine site, DMSO over compound (competition); higher = stronger covalent engagement of the cysteine by the compound, active = 1 or more
Conditions: 500 µM; treatment time 1 h; system: HEK293T cell lysate
Method in brief: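 For each cysteine, the log2 competition ratio is mean control-channel reporter intensity over mean compound-channel reporter intensity. HEK293T lysate (2 mg/mL) was exposed to vehicle or electrophile (500 µM, 1 h, ambient temperature), labelled with iodoacetamide alkyne (1 h), clicked to sCIP-TMT reagents, digested overnight with trypsin at 37 °C, streptavidin-enriched and analysed by Orbitrap Eclipse LC-MS/MS with FAIMS and FragPipe. Cysteines quantified in only one of three replicates, each with duplicate channels, were excluded.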

UniProt P14314, sequence (P14314 whole entry, looked up): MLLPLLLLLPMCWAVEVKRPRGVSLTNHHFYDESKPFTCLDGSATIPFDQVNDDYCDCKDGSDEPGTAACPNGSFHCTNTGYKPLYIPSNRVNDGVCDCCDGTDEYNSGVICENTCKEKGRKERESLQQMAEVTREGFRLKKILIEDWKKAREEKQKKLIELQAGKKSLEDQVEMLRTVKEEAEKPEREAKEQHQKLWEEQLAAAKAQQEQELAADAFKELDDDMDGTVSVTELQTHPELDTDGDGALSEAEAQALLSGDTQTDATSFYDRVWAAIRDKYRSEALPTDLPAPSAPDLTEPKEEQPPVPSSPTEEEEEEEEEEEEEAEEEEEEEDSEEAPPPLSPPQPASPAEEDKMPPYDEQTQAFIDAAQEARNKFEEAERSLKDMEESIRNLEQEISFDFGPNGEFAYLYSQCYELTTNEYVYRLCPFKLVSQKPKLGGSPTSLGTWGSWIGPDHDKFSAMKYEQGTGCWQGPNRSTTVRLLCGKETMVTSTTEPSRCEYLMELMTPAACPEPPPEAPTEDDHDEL
UniProt P46821, sequence (P46821 whole entry, looked up): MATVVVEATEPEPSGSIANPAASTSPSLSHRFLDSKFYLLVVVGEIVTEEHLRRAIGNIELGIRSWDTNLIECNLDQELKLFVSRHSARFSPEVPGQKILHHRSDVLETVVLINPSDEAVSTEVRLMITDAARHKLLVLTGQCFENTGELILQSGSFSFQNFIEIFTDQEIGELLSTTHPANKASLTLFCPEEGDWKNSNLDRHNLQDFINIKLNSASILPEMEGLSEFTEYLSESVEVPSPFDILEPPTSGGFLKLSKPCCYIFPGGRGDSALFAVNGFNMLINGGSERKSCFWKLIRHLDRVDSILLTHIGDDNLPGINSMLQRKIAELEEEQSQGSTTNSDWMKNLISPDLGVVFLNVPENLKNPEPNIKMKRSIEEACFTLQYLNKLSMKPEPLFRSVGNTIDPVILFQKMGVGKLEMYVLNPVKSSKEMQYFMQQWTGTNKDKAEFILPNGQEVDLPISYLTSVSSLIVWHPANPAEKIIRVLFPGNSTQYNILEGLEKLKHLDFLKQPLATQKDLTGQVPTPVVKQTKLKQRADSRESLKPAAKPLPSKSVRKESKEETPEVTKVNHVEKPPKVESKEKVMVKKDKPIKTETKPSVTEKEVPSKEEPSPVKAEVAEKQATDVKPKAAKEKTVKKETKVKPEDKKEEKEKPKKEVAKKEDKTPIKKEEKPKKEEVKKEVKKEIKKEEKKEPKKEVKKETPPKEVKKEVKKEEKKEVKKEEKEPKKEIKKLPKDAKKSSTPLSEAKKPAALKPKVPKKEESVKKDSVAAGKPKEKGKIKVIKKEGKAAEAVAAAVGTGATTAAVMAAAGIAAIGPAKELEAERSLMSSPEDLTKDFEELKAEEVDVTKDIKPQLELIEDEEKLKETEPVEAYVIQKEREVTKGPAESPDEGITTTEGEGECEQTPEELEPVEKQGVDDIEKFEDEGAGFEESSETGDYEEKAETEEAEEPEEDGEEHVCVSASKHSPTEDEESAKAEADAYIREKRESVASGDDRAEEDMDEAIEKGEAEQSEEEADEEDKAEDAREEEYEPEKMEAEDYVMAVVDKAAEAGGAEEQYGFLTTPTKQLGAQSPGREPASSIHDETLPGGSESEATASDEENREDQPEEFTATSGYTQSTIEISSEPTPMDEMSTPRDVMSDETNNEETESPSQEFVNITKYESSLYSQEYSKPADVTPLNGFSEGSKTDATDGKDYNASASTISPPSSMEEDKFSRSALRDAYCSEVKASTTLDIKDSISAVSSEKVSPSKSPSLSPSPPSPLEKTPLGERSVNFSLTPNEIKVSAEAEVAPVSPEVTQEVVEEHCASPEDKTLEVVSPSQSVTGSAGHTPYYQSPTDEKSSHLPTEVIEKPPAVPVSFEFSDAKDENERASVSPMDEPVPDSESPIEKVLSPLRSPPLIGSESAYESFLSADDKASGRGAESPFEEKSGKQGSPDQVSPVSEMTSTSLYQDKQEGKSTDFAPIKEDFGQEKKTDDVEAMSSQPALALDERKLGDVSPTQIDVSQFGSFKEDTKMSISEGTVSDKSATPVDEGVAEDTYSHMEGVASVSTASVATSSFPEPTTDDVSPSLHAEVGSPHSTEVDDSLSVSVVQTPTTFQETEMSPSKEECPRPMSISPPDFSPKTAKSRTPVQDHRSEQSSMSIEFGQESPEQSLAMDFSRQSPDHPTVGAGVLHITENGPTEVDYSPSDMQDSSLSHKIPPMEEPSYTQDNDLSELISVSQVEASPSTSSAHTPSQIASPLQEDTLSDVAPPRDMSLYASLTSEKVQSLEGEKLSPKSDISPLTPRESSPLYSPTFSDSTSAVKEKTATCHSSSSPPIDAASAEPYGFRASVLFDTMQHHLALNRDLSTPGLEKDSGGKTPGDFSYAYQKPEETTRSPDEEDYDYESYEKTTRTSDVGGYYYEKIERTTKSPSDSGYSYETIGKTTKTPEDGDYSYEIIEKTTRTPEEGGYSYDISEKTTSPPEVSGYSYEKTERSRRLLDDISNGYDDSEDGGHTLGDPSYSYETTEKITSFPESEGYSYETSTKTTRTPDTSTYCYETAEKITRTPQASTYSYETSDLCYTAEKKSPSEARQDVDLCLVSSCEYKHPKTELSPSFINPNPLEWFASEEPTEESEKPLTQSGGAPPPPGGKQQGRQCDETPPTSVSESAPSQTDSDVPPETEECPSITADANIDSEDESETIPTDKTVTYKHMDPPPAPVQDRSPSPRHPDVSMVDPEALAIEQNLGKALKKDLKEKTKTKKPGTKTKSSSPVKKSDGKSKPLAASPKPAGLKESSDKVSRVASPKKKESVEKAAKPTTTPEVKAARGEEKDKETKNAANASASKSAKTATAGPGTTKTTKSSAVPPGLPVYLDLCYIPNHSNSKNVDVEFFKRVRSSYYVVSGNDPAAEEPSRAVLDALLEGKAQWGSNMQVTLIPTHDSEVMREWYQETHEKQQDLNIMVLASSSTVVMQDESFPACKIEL
UniProt P30153, sequence (P30153 whole entry, looked up): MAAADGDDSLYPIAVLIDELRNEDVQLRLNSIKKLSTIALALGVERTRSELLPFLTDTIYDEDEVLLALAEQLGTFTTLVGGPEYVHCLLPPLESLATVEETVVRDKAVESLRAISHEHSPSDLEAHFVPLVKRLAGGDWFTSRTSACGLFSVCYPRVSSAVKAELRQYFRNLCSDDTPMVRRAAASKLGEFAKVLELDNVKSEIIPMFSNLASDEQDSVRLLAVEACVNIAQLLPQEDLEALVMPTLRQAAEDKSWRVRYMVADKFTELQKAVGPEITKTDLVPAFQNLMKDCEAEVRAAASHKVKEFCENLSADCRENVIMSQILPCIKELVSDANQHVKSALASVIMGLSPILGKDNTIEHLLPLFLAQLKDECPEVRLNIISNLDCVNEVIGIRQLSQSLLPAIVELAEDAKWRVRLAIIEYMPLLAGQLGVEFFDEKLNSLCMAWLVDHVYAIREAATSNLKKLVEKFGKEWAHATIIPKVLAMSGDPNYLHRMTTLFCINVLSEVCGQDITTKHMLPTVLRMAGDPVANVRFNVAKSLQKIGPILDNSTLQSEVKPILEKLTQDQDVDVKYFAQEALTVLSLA
UniProt P51970, sequence (P51970 whole entry): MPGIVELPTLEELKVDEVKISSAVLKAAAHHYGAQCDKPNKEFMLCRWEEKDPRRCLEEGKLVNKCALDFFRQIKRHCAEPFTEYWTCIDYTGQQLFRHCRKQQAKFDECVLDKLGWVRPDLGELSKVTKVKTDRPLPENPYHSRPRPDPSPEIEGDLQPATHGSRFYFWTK
UniProt O95197, sequence (O95197 whole entry): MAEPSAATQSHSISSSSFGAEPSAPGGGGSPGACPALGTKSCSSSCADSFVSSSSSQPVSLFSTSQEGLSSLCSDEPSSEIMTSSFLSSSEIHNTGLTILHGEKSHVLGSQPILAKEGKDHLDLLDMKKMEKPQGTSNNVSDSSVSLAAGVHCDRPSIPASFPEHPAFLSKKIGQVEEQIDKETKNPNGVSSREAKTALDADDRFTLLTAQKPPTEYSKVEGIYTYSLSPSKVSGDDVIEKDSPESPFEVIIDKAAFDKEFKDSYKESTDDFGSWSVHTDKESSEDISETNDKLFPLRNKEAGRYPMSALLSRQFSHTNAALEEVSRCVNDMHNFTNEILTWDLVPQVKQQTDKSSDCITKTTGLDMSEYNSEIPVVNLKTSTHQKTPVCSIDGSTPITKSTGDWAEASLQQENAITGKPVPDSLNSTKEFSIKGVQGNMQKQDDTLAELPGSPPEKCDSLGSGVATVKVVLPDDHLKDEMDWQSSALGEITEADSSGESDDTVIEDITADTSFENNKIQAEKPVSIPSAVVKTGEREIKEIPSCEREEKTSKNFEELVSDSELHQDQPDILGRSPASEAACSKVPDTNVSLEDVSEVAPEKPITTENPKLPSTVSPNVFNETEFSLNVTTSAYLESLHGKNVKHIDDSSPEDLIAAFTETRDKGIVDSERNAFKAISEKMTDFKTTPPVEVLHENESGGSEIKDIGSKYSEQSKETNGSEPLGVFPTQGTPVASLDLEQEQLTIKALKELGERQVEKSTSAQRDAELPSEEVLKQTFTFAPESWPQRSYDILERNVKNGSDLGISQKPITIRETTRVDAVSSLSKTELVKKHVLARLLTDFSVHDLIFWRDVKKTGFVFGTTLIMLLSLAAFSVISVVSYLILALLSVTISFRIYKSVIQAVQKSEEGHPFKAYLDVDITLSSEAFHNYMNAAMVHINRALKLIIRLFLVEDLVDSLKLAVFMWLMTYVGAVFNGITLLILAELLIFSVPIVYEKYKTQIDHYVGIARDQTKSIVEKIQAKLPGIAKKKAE
UniProt P12004, sequence (P12004 whole entry, looked up): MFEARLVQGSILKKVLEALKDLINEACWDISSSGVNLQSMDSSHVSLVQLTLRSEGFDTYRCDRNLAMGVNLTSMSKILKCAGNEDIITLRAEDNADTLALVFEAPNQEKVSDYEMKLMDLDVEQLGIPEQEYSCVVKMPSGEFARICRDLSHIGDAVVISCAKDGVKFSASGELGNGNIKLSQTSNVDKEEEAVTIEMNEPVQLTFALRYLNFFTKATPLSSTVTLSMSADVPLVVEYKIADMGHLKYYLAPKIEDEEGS

| Target | log2 ratio of iodoacetamide-alkyne labeling |
| --- | --- |
| GALK1 C351 (UniProt P51570) | 0.243 |
| UniProt P49591_C438 | 0.0645 |
| UniProt P0CG30_C105 | -0.204 |
| ADSL C27 (UniProt P30566) | 0.0306 |
| NDUFA8 C110 (UniProt P51970) | 1.12 (active) |
| CCT4 C337 (UniProt P50991) | 0.0635 |
| CBX5 C133 (UniProt P45973) | 0.17 |
| RANBP2 C1335 (UniProt P49792) | 0.226 |
| MAP1B C1814 (UniProt P46821) | 0.438 |
| UniProt P28482_C254 | -0.0158 |
| DSP C3 (UniProt P15924) | 1.14 (active) |
| RRM1 C352 (UniProt P23921) | 0.357 |
| RPL27A C144 (UniProt P46776) | 0.155 |
| ACAA2 C128 (UniProt P42765) | 1.22 (active) |
| LMNB1 C198 (UniProt P20700) | 0.109 |
| UniProt P00519_C1100 | 0.9 |
| FH C333 (UniProt P07954) | 0.338 |
| LRPPRC C208 (UniProt P42704) | 0.123 |
| MTHFD1 C691 (UniProt P11586) | 0.242 |

| Target | log2 ratio of iodoacetamide-alkyne labeling |
| --- | --- |
| DNAJB1 C267 (UniProt P25685) | 0.268 |
| HSP90AA1 C420 (UniProt P07900) | -0.4 |
| MTOR C300 (UniProt P42345) | 0.376 |
| EPRS C92 (UniProt P07814) | 0.571 |
| FLNA C478 (UniProt P21333) | 0.00171 |
| PCNA C62 (UniProt P12004) | 0.0598 |
| UniProt P17812_C218 | -0.193 |
| IMPDH2 C95 (UniProt P12268) | -0.293 |
| MPG C56 (UniProt P29372) | 1.66 (active) |
| UniProt P14618_C49 | -0.193 |
| RPL3 C253 (UniProt P39023) | 0.582 |
| UniProt P25705_C244 | 0.205 |
| PPP2R1A C377 (UniProt P30153) | 0.919 |
| IDH3G C81 (UniProt P51553) | 0.412 |
| CCT6A C282 (UniProt P40227) | 0.13 |
| RTN3 C34 (UniProt O95197) | 1.43 (active) |
| CCT5 C377 (UniProt P48643) | 0.18 |
| PRKCSH C500 (UniProt P14314) | 0.513 |
